These results are taken from PubChem BioAssay.

Structures are written as SMILES. “And” between values parts separate entries of the source, which are not always exact repeats. Identical values can stand only once. The source made the active and inactive calls. Unless noted, how the calls were made is not given here.

As a reminder, the inhibition is the relative decrease from the control value, in per cent. As a reminder, the remaining activity is the signal under treatment as a percentage of the control signal.

Experiment [1] is described as follows: compounds altering circadian rhythm period length – cell-based, LOPAC library, luminescence reporter (AID 2774).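 Further: values are relative to mean of DMSO wells on each plate.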 Particulars: circadian reporter cells, at 7 µM, actives lie on both sides.
Experiment [2] concerns Hepatitis C virus NS3 helicase. Description: blockers of NS3h binding to ssDNA – biochemical, fluorescence polarization, LOPAC1280 library, primary screen (AID 687035; in the data active means inhibition above about 37%). Conditions: Purified HCV NS3 helicase, Cy5-dT15 ssDNA binding fluorescence polarization; stronger effect = higher value; concentration not given here. For orientation: Fluorescence polarisation rises when a labelled molecule tumbles more slowly, as on binding a larger partner.

Experiment [3] can be described thus: compounds altering Cy5-DNA-NS3h complex signal – biochemical, LOPAC1280, artefact control for HCV NS3 helicase inhibitor project (AID 687037). Particulars: Cy5-DNA-NS3h complex fluorescence interference counterscreen. In general terms: A counterscreen serves to expose hits that act by an unwanted route or on another target.
Experiment [4] relates to Aerobactin synthetase IucA (Klebsiella pneumoniae). Description: inhibition of K. pneumoniae IucA enzyme – biochemical, Tocris library, absorbance (AID 1345561).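 Further: 100% = enzyme without compound and 0% = no enzyme.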 Particulars: purified IucA enzyme assay, absorbance (OD) read-out; stronger effect = lower value;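 tested at 8 µM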.
Experiment [5] is described as follows: viability loss with induced miR-34 in A549 – imaging, A549 dox-inducible miR-34, nuclei and caspase counts, primary screen (AID 1347080;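 active means compounds whose cell count with miR-34 switched on is under 0.7 times the count with it off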). Particulars: A549 miR-34 inducible, Hoechst nuclei count, 48 h.
A short description of experiment [6]: blockers of cellular phospholipid synthesis – cell-based, LOPAC library, screen 4, primary screen (AID 1347384). Conditions: animal cells, phospholipid biosynthesis inhibition screen; at 10 µM.
The nature of experiment [7]: galactose survival enhancers in mitochondrial complex I cybrids – cell-based, galactose medium, ATP luminescence, primary screen (AID 1645843;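 active means z-score of at least 1.8 in each of two replicates, scored against plate mean and spread of sample wells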;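 further: positive z means more ATP and so rescue of galactose-driven cybrid death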). Particulars: complex I mutant cybrid cells, 72 h, stronger effect = higher value.
Experiment [8] in a line: chitosan synthesis blockers in C. neoformans – flow cytometry, Cibacron Brilliant Red staining (AID 1347148).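 Further: compound exposure lasted three days at 37 degrees C.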 Conditions: Cryptococcus neoformans chitosan, stronger effect = lower value; at 10 µM unless noted. On the technique in general: Flow cytometry measures light scatter and fluorescence of single cells or particles in a stream.
Experiment [9] is described as follows: compounds altering viability of human ES cells (AID 493140).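 Further: cells exposed to compounds for four days before counting.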 Conditions: human embryonic stem cell survival screen; stronger effect = higher value.
The mark [10] stands for this setting: stronger effect = lower value, cell number ratio, induced over uninduced.
Where [11] appears, read: measured here: relative caspase fold change +Dox/-Dox.
The mark [12] stands for this setting: measured here: total cells with miR-34 induction, stronger effect = lower value.
Where [13] appears, read: measured here: total cells without miR-34 induction.

As for `O=C(OCCN1CCOCC1)C1(c2ccccc2)CCCCC1`, the period change in experiment [1] is -0.085 h (inactive). The inhibition in [2] was -2% (inactive). In addition, in experiment [3], the fluorescence ratio (interference) is 1 (inactive). Also, the remaining activity in experiment [4] is 124% (inactive). For the same compound, the fold change is 1.05 (inactive) and 1.02 (inactive) in [5] (setting [10]); 1.06 and 0.742 in [5] (setting [11]). For the same compound, the cell count in experiment [5] (setting [12]) is 10700 and 8020; in experiment [5] (setting [13]) it was 10200 and 7840. Moreover, in experiment [6], the result was inactive. Moreover, the z-score in [7] is -0.08 (inactive) and -0.97 (inactive).

For `COCc1nc2c([nH]1)c(=O)n(C)c(=O)n2CC(C)C`, the period change in [1] was -0.19 h (inactive). Moreover, the inhibition in experiment [2] was -4% (inactive). Moreover, in [3], the fluorescence ratio (interference) was 0.9 (inactive). Also, the remaining activity in experiment [4] was 101% (inactive). The fold change was 1.1 (inactive) and 0.916 (inactive) and 0.973 (inactive) in [5] (setting [10]); 1 and 1.13 and 0.871 in experiment [5] (setting [11]). Moreover, the cell count in experiment [5] (setting [12]) is 11000 and 5700 and 9180; in experiment [5] (setting [13]), 10000 and 6220 and 9430. Moreover, the fold fluorescence in [8] was 4.02 [at 187.8 µM] (inactive). Further, the outcome in [6] was inactive. Moreover, the z-score in [7] was 0.515 (inactive) and -0.165 (inactive).

Consider `COc1ccc(CCN(C)CCc2ccc(OC)c(OC)c2)cc1OC`, for which, in experiment [1], the period change was 0.045 h (inactive). Further, the inhibition in experiment [2] is -1% (inactive). In addition, in experiment [3], the fluorescence ratio (interference) is 1 (inactive). Further, in experiment [4], the remaining activity is 104% (inactive). Further, the fold change is 0.949 (inactive) and 0.925 (inactive) and 0.899 (inactive) in [5] (setting [10]); 1.08 and 1.5 and 0.778 in experiment [5] (setting [11]). For the same compound, the cell count in experiment [5] (setting [12]) is 8830 and 6070 and 8850; in experiment [5] (setting [13]) it was 9310 and 6560 and 9840. For the same compound, in experiment [8], the fold fluorescence is 2.96 [at 139.1 µM] (inactive). In experiment [6], the outcome was inactive. The z-score in experiment [7] is -0.285 (inactive) and -0.27 (inactive).

On to `S=C(S)OC1CC2CC1C1CCCC21` (centres undefined), for which the period change in experiment [1] was -0.18 h (inactive). The inhibition in experiment [2] was -2% (inactive). The fluorescence ratio (interference) in experiment [3] is 1 (inactive). Besides, the remaining activity in experiment [4] was 120% (inactive). Further, the fold change is 0.999 (inactive) and 0.847 (inactive) and 0.975 (inactive) in experiment [5] (setting [10]); 0.874 and 0.927 and 0.9 in experiment [5] (setting [11]). For the same compound, the cell count in [5] (setting [12]) was 10600 and 4560 and 8830; in [5] (setting [13]) it was 10600 and 5380 and 9060. In experiment [8], the fold fluorescence was 5.66 [at 187.6 µM] (inactive). Further, the result in experiment [6] was inactive. Also, in [7], the z-score was -0.025 (inactive) and -0.095 (inactive).

Regarding `COc1cc(/C=C(\C#N)C(N)=O)cc(CSc2nc3ccccc3s2)c1O`, the survival in experiment [9] is 114 (inactive). Moreover, in [4], the remaining activity is 115% (inactive). Besides, the fold change is 0.859 (inactive) and 0.896 (inactive) in experiment [5] (setting [10]); 1.08 and 1.29 in experiment [5] (setting [11]). In addition, the cell count in experiment [5] (setting [12]) is 4790 and 8180; in experiment [5] (setting [13]) it was 5570 and 9130. In experiment [8], the fold fluorescence was 9.44 [at 125.8 µM] (inactive). The z-score in experiment [7] was 5.03 (active).

`CC(N)=NCc1cccc(CN)c1`: the period change in [1] is -0.015 h (inactive). The remaining activity in experiment [4] was 107% (inactive). Moreover, the fold change was 1.05 (inactive) and 0.837 (inactive) in experiment [5] (setting [10]); 1.01 and 0.692 in experiment [5] (setting [11]). The cell count was 6210 and 7850 in [5] (setting [12]); 5900 and 9380 in experiment [5] (setting [13]). In addition, the fold fluorescence in experiment [8] was 3.53 [at 282.1 µM] (inactive). Moreover, in experiment [7], the z-score was 0 (inactive).
